For 71 molecules, outcome results are on record in PubChem BioAssay AID1159577 (Broad Institute, 2015).

Hit rate of the full screen: of about 1,300 compounds, about 240 (18%) were called active. Another 8% or so got no clear call; they are omitted. No rule for the calls is given here. The list is a sample of the results. Results with a measured potency or affinity are listed apart.

This test is described as follows: toxicity to human hepatoma HepG2 cells – cell-based, cherry-picked samples, cytotoxicity control, dose response (AID 1159577). The note with it: HepG2 cytotoxicity counterscreen, plate reader; series mostly up to 19.5 µM.
With `O=C(C1CCCCC1)N1[C@H](CO)[C@@H](c2ccccc2)C12CN(Cc1cccc(Cl)c1)C2`, the outcome was inactive.
Turning to `CN(C)c1ccc2c(c1)[C@@H]1C[C@@H](CC(=O)NCc3cc(F)ccc3F)O[C@@H](CO)[C@@H]1O2`, the call was inactive.
As for `CC(C)(C)[S@](=O)N1Cc2cc(C(=O)N[C@@H]3CCN(Cc4ccccc4)C3)nc(-c3cccc(-c4cccnc4)c3)c2[C@@H]1CCO`, the molecule was called inactive.
For the molecule `C/C=C/c1ccc2c(c1)[C@@H]1[C@@H](CCN1C(=O)C1CCCC1)[C@H](CO)N2`, the outcome was inactive.
Take `O=C(C1CCCC1)N1CC2(C1)[C@@H](c1ccccc1)[C@H](CO)N2Cc1ccc(Cl)cc1`: the call was inactive.
For the molecule `CO[C@@H]1CN(C)C(=O)c2cc(NC(=O)Nc3cccc(Cl)c3)ccc2OC[C@@H](C)NC[C@@H]1C`, the molecule was classed as inactive.
In the case of `CO[C@@H]1CN(C)C(=O)c2cc(NC(=O)Nc3ccc(C(F)(F)F)cc3)ccc2OC[C@H](C)NC[C@H]1C` it was “inactive”; in that of `CO[C@H]1CN(C)C(=O)c2cc(NC(=O)Nc3cccc(Cl)c3)ccc2OC[C@H](C)NC[C@H]1C`, “inactive”.
Turning to `CO[C@H]1CN(C)C(=O)c2cc(NC(=O)Nc3ccc(C(F)(F)F)cc3)ccc2OC[C@H](C)NC[C@H]1C`, the call was inactive.
With `CO[C@@H]1CN(C)C(=O)c2cc(NC(=O)Nc3ccc(C(F)(F)F)cc3)ccc2OC[C@H](C)NC[C@@H]1C`, the outcome was inactive.
In the case of `CO[C@@H]1CN(C)C(=O)c2cc(NC(=O)Nc3ccc(C(F)(F)F)cc3)ccc2OC[C@@H](C)NC[C@@H]1C`, the molecule was classed as inactive.
For `CO[C@@H]1CN(C)C(=O)c2cc(NC(=O)Nc3cccc(Cl)c3)ccc2OC[C@H](C)NC[C@H]1C`, the call was inactive.
Take `Cc1ccccc1S(=O)(=O)N1[C@H](CO)[C@@H](c2ccc(C#CC3CC3)cc2)[C@@H]1C#N`: the molecule was called inactive.
Regarding `CCCNC(=O)N1[C@H](C#N)[C@H](c2ccc(-c3ccccc3F)cc2)[C@@H]1CO`, the molecule was called inactive.
Consider `COc1ccc(C#Cc2cnc3c(c2)C(=O)N([C@H](C)CO)C[C@H](C)[C@H](CN(C)S(=O)(=O)c2cccc(F)c2)O3)cc1OC`, for which the result was inactive.
`COc1ccc(CN2CC3(CCN(C(=O)c4ccccc4)CC3)c3c([nH]c4cc(OC)ccc34)[C@@H]2CO)cc1`: the molecule was classed as inactive.
In the case of `O=C(c1ccc(F)cc1)N1CC(=O)N2[C@H](CO)[C@H](c3ccc(-c4cccnc4)cc3)[C@H]2C1` it was “inactive”; in that of `O=C(C1CCOCC1)N1[C@H](CO)[C@@H](c2ccccc2)C12CN(Cc1cccc(Cl)c1)C2`, “inactive”.
Regarding `COc1ccc(-c2ccc([C@@H]3[C@H]4CN(C(=O)NC(C)C)CC(=O)N4[C@H]3CO)cc2)cc1`, the call was inactive.
Regarding `COc1ccc2c3c(n(C)c2c1)[C@H](CO)N(C(=O)Nc1ccc(F)cc1)CC31CCN(S(=O)(=O)c2cccc(F)c2)CC1`, the molecule was classed as inactive.
`CN1c2ccc(-c3cccc(C#N)c3)cc2[C@H]2[C@H](CCN2S(=O)(=O)c2ccccc2F)[C@H]1CO`: the molecule was classed as inactive.
In the case of `CCCN(C)C[C@@H]1Oc2cc(C#Cc3cccnc3)ccc2S(=O)(=O)N([C@H](C)CO)C[C@@H]1C`, the molecule was classed as inactive.
On to `COc1ccc2c3c([nH]c2c1)[C@H](CO)N(Cc1ccccc1Cl)CC31CN(C(=O)C2CC2)C1`, for which the molecule was called inactive.
As for `C[C@@H]1CN([C@@H](C)CO)C(=O)c2cccc(NC(=O)c3ccc(-c4nccs4)cc3)c2O[C@H]1CN(C)Cc1ccc(Cl)c(Cl)c1`, the entry is “inactive”; as for `C[C@H](O)C#Cc1cnc2c(c1)C(=O)N([C@@H](C)CO)C[C@@H](C)[C@@H](CN(C)C(=O)Cc1ccncc1)O2`, “inactive”; as for `CO[C@H]1CN(C)C(=O)c2ccc(NC(=O)c3nc4ccccc4s3)cc2OC[C@H](C)N(Cc2ccncc2)C[C@@H]1C`, “inactive”.
For the molecule `C[C@@H]1CN([C@@H](C)CO)S(=O)(=O)c2ccc(C#CC3CCCC3)cc2O[C@H]1CN(C)C(=O)Cc1ccncc1`, the call was inactive.
`C[C@@H](O)C#Cc1ccc([C@H]2[C@H]3CN(S(=O)(=O)c4ccccc4)CCCCN3[C@H]2CO)cc1`: the call was inactive.
Take `CC(C)C#Cc1ccc([C@@H]2[C@H](CO)N3CCCCN(C(=O)c4ccc5c(c4)OCO5)C[C@@H]23)cc1`: the molecule was called inactive.
In the case of `COc1ccc2c3c(n(C)c2c1)[C@H](CO)N(C(=O)Nc1ccc(F)cc1)CC31CCN(C(=O)c2ccc3c(c2)OCO3)CC1` it was “inactive”.
For `CC(C)(C)S(=O)N1Cc2cc(C(=O)NCc3ccc4c(c3)OCO4)nc(-c3cccc(-c4cc5ccccc5o4)c3)c2[C@H]1CCO` (stereo partly specified), the molecule was classed as inactive.
As to `COc1ccc2c3c(n(C)c2c1)[C@@H](CO)N(C(=O)C1CCCC1)CC31CCN(C(=O)Nc2cccc(F)c2)CC1`, the result was inactive.
`O=C(Nc1ccccc1F)N1CCCCN2[C@@H](CO)[C@@H](c3ccc(C#Cc4cccnc4)cc3)[C@@H]2C1`: the result was inactive.
For the molecule `C[C@H]1CN([C@@H](C)CO)S(=O)(=O)c2ccc(-c3ccc(C#N)cc3)cc2O[C@H]1CN(C)CC1CC1`, the result was inactive.
Turning to `CCS(=O)(=O)N1CCC2(CC1)CN(S(=O)(=O)c1ccc(C)cc1)[C@@H](CO)c1[nH]c3cc(OC)ccc3c12`, the call was inactive.
Consider `Cc1cccc(S(=O)(=O)N2C[C@@H]3N[C@H](C2)C3c2ccc(-c3cccnc3)cc2)c1` (stereo partly specified), for which the result was inactive.
As for `Fc1cccc(-c2ccc(C3[C@@H]4CN(Cc5cncnc5)C[C@H]3N4)cc2)c1` (stereo partly specified), the molecule was classed as inactive.
On to `c1cncc(-c2ccc(C3[C@@H]4CN(Cc5nccs5)C[C@H]3N4)cc2)c1` (stereo partly specified), for which the molecule was classed as inactive.
In the case of `FC(F)(F)c1cccc(CN2[C@@H]3CNC[C@H]2[C@@H]3c2ccc(-c3cccnc3)cc2)c1`, the result was inactive.
In the case of `O=C(C1CCCC1)N1CC(=O)N2[C@H](CO)[C@H](c3ccc(-c4cccnc4)cc3)[C@H]2C1` it was “inactive”; in that of `C[C@@H]1CN([C@H](C)CO)S(=O)(=O)c2ccc(C#Cc3ccccc3)cc2O[C@H]1CN(C)S(=O)(=O)c1cn(C)cn1`, “inactive”.
As for `CC(C)C#Cc1ccc([C@@H]2[C@@H](CO)N3C(=O)CN(C(=O)C4CCCCC4)C[C@@H]23)cc1`, the entry is “inactive”; as for `CO[C@@H]1CN(C)C(=O)c2ccc(NC(=O)C3CC3)cc2OC[C@@H](C)N(Cc2ccccc2)C[C@H]1C`, “inactive”.
For `CC(=O)N1CC2(C1)[C@@H](c1ccc(-c3cccc(F)c3)cc1)[C@@H](CO)N2CC1CCCC1`, the outcome was inactive.
As for `O=C(c1ccccc1F)N1C[C@H]2[C@@H](c3ccccc31)[C@@H](CO)N2C(=O)c1ccc(F)cc1`, the outcome was inactive.
In the case of `CCS(=O)(=O)N1CC2(CN(Cc3ccccc3F)[C@@H](CO)c3[nH]c4cc(OC)ccc4c32)C1`, the outcome was inactive.
As for `CCCC(=O)Nc1ccc2c(c1)OC[C@@H](C)N(Cc1ccccc1F)C[C@@H](C)[C@H](OC)CN(C)C2=O`, the entry is “inactive”; as for `O=C(c1ccncc1)N1CC(=O)N2[C@H](C1)[C@@H](c1ccc(-c3cccnc3)cc1)[C@@H]2CO`, “inactive”; as for `COc1cccc(C#Cc2ccc([C@H]3[C@@H](CO)N4C(=O)CN(C(=O)c5ccccc5)C[C@H]34)cc2)c1`, “inactive”.
On to `O=C(C1CCC1)N1CC(=O)N2[C@H](CO)[C@@H](c3ccc(C#CCc4ccccc4)cc3)[C@H]2C1`, for which the result was inactive.
Take `O=C(C1CC1)N1CC(=O)N2[C@H](CO)[C@@H](c3ccc(C#CCc4ccccc4)cc3)[C@@H]2C1`: the molecule was called inactive.
In the case of `O=C(Cc1ccccc1)N1CC(=O)N2[C@H](CO)[C@H](c3ccc(C#CCc4ccccc4)cc3)[C@H]2C1` it was “inactive”.
As for `O=C(C1CCC1)N1CC(=O)N2[C@H](CO)[C@@H](c3ccc(C#CCc4ccccc4)cc3)[C@@H]2C1`, the call was inactive.
Regarding `COc1ccc(C#Cc2ccc([C@H]3[C@H]4CN(C(=O)c5ccccc5)CC(=O)N4[C@H]3CO)cc2)cc1`, the result was inactive.
In the case of `O=C(C1CCCCC1)N1CC(=O)N2[C@H](CO)[C@@H](c3ccc(C#CCc4ccccc4)cc3)[C@@H]2C1`, the molecule was called inactive.
For the molecule `O=C(C1CCCC1)N1CC(=O)N2[C@H](CO)[C@@H](c3ccc(C#CCc4ccccc4)cc3)[C@@H]2C1`, the outcome was inactive.
Regarding `C[C@H]1CN([C@@H](C)CO)C(=O)c2c(c3ccccc3n2C)-c2ccccc2CO[C@@H]1CN(C)S(=O)(=O)c1ccc(F)cc1`, the outcome was inactive.
In the case of `N#C[C@H]1[C@@H](c2ccc(C#Cc3ccccc3F)cc2)[C@@H](CO)N1C(=O)C1CCC1`, the call was inactive.
For the molecule `C[C@H]1CN([C@@H](C)CO)S(=O)(=O)c2ccc(C#Cc3ccccc3)cc2O[C@H]1CN(C)C(=O)C1CC1`, the outcome was inactive.
Regarding `CCCC(=O)Nc1ccc2c(c1)OC[C@@H](C)N(Cc1cc(F)ccc1F)C[C@@H](C)[C@H](OC)CN(C)C2=O`, the molecule was called inactive.
Take `COc1ccccc1-c1ccccc1[C@H]1[C@H](C#N)N(C(=O)C2CCC2)[C@H]1CO`: the outcome was inactive.
For the molecule `COc1ccccc1S(=O)(=O)N(C)C[C@H]1Oc2cc(/C=C/c3ccccc3)ccc2S(=O)(=O)N([C@H](C)CO)C[C@@H]1C`, the call was inactive.
In the case of `COc1ccc(NC(=O)Nc2ccc3c(c2)[C@@H]2C[C@H](CC(=O)N[C@@H](C)c4ccccc4)O[C@H](CO)[C@@H]2O3)cc1` it was “inactive”; in that of `CN(C)CC(=O)N1C[C@@H]2N[C@H](C1)C2c1ccc(/C=C/c2ccccc2)cc1` (stereo partly specified), “inactive”.
`CN(C)CC#Cc1ccc([C@H]2[C@H](CO)N3CCCCN(C(=O)CN(C)C)C[C@@H]23)cc1`: the molecule was classed as inactive.
For `O=C(C1CC1)N1C[C@@H]2N[C@H](C1)C2c1ccc(-c2ccccc2F)cc1` (stereo partly specified), the molecule was classed as inactive.
On to `CN(C)C(=O)c1ccc(-c2ccc([C@H]3[C@H](CO)N4CCCCN(C(=O)C5CC5)C[C@@H]34)cc2)cc1`, for which the outcome was inactive.
With `N#Cc1ccc(-c2ccc(C3[C@@H]4CN(C(=O)C5CCCC5)C[C@H]3N4)cc2)cc1` (stereo partly specified), the result was inactive.
With `N#Cc1ccc(-c2ccc(C3[C@@H]4CN(C(=O)C5CCCCC5)C[C@H]3N4)cc2)cc1` (stereo partly specified), the molecule was classed as inactive.
In the case of `COc1ccc(CNC(=O)C[C@H]2C=C[C@@H](NS(=O)(=O)c3cccc(OC)c3)[C@@H](CO)O2)cc1`, the outcome was inactive.
For `Cc1noc(C)c1NC(=O)Nc1ccc2c(c1)C(=O)N([C@H](C)CO)C[C@@H](C)[C@@H](CN(C)S(C)(=O)=O)O2`, the molecule was classed as inactive.
